Assay outcomes as filed in PubChem BioAssay.
TRb-SRC2 inh – qHTS for Inhibitors of the Interaction of Thyroid Hormone Receptor and Steroid Receptor Coregulator 2 | AID 1469, 2008 | hit rate 0.065% among 280,000 | Thyroid hormone receptor beta (Homo sapiens), P10828 | TRbeta-SRC2 peptide binding, fluorescence polarization; receptor liganded with 1 µM T3 | Potency, µM (series often up to 106 µM), inactives show top-dose activity change, negative = inhibition, actives largely listed as inhibitors;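 note: plate controls were bound peptide for no effect and peptide without receptor for full effect; nearly all actives have a fitted effect of over 50% in size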
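Fluorescence polarization of 20 nM Texas Red SRC2 peptide (20-aa NR interaction domain) bound to 0.6 uM human TRb ligand-binding domain, with 1 uM T3, after 5 hr at ambient temperature; inhibition seen as decreased polarization.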
APEX1 inh – qHTS Assay for Inhibitors of the Human Apurinic/apyrimidinic Endonuclease 1 (APE1) | DNA repair nuclease/redox regulator APEX1 (Homo sapiens), P27695 | recombinant APE1, TAMRA/BHQ-2 abasic DNA cleavage fluorescence | Potency, µM (series often up to 65.8 µM), for the others: top-dose activity change, negative = inhibition, hits mostly inhibitors | hit rate 0.35% among 350,000 | AID 2517, 2012;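 note: plate controls were vehicle for no effect and reference inhibitor for full effect; nearly all actives have a fitted effect of over 55% in size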
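APE1 at 0.75 nM preincubated 15 min at room temperature with compound. Reaction then started with 50 nM double-stranded THF-abasic substrate labelled with TAMRA/BHQ-2, and 525/598 nm fluorescence read kinetically. Activity taken as third-minus-first read difference, normalized to DMSO and NSC13755 controls.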
BLM helicase inh – qHTS Assay for Inhibitors of Bloom's syndrome helicase (BLM); AID 2528, 2010; recombinant BLM DNA unwinding, fluorescence dequenching; Potency, µM (doses to about 56.1 µM), without a hit: at the highest dose activity change, negative = inhibition, actives largely listed as inhibitors; RecQ-like DNA helicase BLM (Homo sapiens), P54132; hit rate 0.2% among 350,000;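 note: plate controls were vehicle for no effect and no enzyme for full effect; nearly all actives have a fitted effect of over 35% in size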
TexasRed fluor – Total Fluorescence Counterscreen for Inhibitors of the Interaction of Thyroid Hormone Receptor and Steroid Receptor Coregulator 2 | Potency, µM (series often up to 106 µM), inactives show at the highest dose fluorescence change, negative = quenching | AID 1479, 2009 | hit rate 0.29% among 280,000 | TRb/SRC2 Texas Red total fluorescence interference; active = well fitted curve in either direction with a large enough effect; inconclusive = small, poorly fitted or top-dose-only effect
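Human TRb ligand-binding domain at 0.6 uM with 20 nM Texas Red SRC2 peptide in Tris buffer containing 1 uM T3 and 5% DMSO, incubated with compound 5 h at ambient temperature. Total fluorescence (555/632 nm) calculated as parallel + 2 × perpendicular.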
RGS12 GoLoco inh – qHTS Assay for Inhibitors of RGS12 GoLoco Motif Activity (Red Fluorophore) | Gai1:RGS12 GoLoco peptide FP, rhodamine, 10 min | Potency, µM (highest dose often 61.6 µM), inactives show top-dose activity, negative = inhibition, actives largely listed as inhibitors | hit rate 0.44% among 230,000 | Guanine nucleotide-binding protein G(i) subunit alpha-1 (Homo sapiens), P63096; active = well fitted inhibition curve with a large enough effect, not every such curve was filed as active; inactive = no such curve, though single readings can be large or run the other way; note: nearly all actives have a fitted effect of over 30% in size
RECQ1 inh-1 – qHTS Assay for Inhibitors of RecQ-Like Dna Helicase 1 (RECQ1); AID 2549, 2010; RECQ1 DNA unwinding, red fluorescence kinetic read; Potency, µM (series often up to 57.3 µM), for inactives: at the top dose activity, negative = inhibition, actives largely listed as inhibitors; ATP-dependent DNA helicase Q1 (Homo sapiens), P46063; hit rate 0.54% among 240,000;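 note: plate controls were vehicle for no effect and no enzyme for full effect; nearly all actives have a fitted effect of over 30% in size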
Target sequence (P46063 whole entry, looked up): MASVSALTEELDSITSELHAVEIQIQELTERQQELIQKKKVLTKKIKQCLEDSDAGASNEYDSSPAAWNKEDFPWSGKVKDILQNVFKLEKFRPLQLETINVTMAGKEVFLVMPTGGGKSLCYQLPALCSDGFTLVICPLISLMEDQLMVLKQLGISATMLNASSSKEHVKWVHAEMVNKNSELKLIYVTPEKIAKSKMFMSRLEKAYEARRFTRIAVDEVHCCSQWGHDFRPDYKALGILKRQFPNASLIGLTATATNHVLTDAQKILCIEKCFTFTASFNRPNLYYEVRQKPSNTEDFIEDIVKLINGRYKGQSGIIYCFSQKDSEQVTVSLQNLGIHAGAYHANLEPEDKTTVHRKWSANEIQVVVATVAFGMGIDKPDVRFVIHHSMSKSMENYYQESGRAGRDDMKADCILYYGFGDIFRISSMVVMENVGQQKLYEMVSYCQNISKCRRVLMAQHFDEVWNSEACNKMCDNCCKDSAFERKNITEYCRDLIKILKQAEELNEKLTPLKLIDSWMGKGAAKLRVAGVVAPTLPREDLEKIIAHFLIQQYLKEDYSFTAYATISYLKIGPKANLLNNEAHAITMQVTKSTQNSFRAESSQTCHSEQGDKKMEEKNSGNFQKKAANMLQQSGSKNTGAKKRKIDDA
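RECQ1T1 50 nM; forked duplex (20 bp + 30-nt ss tails) 200 nM, ATP 2 mM final; pH 8.0, 2 mM MgCl2, 2.5 ug/ml poly(dI-dC); 15 min compound preincubation; discontinuous kinetic read over 2 h at RT.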
RECQ1 inh conf – Confirmation qHTS Assay for Inhibitors of RecQ-Like Dna Helicase 1 (RECQ1) | shares compounds with RECQ1 inh-1 | RECQ1 helicase DNA unwinding, fluorescence | Potency, µM (series often up to 229 µM), for the others: at the top dose activity change, negative = inhibition, hits mostly inhibitors | hit rate 28% among 610; note: nearly all actives have a fitted effect of over 45% in size
RECQ1 ADP FP – Counterscreen for RECQ1 Inhibitors: ADP Fluorescence Polarization Displacement Assay; shares compounds with RECQ1 inh-1; ADP fluorescence polarization displacement counterscreen; Potency, µM (top dose mostly 228 µM), without a hit: at the highest dose activity change, negative = inhibition, most hits filed as inhibitors; hit rate 27% among 530; note: nearly all actives have a fitted effect of over 45% in size
RECQ1 inh-2 – Confirmation qHTS Assay for Inhibitors of RecQ-Like Dna Helicase 1 (RECQ1) - Round 2 Cherry Picks. shares compounds with RECQ1 inh-1. recombinant RECQ1 DNA unwinding, red fluorescence. Potency, µM (series often up to 119 µM), inactives show at the top dose activity, negative = inhibition, usual class: inhibitors. hit rate 15% among 1,100. AID 504841, 2011; note: nearly all actives have a fitted effect of over 50% in size
* marks the source's active call; other numbers are inactive results; i = inactive; ? = inconclusive; . = no result given; [ ] = another dose, or the depositor's remark. In the library only some 0.9% were active in any assay of this set; here they are far more common. Unless noted, calls come from the whole dose curve; as a rule, active = well fitted curve in the direction sought with a large enough effect; inconclusive = small, poorly fitted or top-dose-only effect, or another doubt; inactive = no such curve, though single readings can be large; an effect the other way counts as inactive or inconclusive. Unless noted, % is set by controls: 0 for no effect and ±100 for the full control effect; potency is the fitted concentration of half-maximal effect.

SMILES	TRb-SRC2 inh	APEX1 inh	BLM helicase inh	TexasRed fluor	RGS12 GoLoco inh	RECQ1 inh-1	RECQ1 inh-2	others
CC(=O)C(Sc1ccc2nnc(-c3ccc(F)cc3)n2n1)C(C)=O	-1%	-6%	1%	3%	9%	-16%	.
CCOC(=O)C1=C(c2ccccc2)N=c2s/c(=C\c3ccc(O)cc3)c(=O)n2C1c1cccs1 (stereo unspecified)	9%	0%	-12%	0%	215%	?	16µM*
CC1=NN2C(=N)/C(=C\c3ccc(SCc4ccccc4)o3)C(=O)N=C2S1	-6%	-4%	-13%	-4%	52%	-17%	.
CCN(CC)c1ccc(/C=C/C(=O)c2ccc(Br)cc2)cc1	19%	-6%	-19%	7%	296%	8.9µM*	50µM*	RECQ1 inh conf=63µM*
COc1ccc(C(=O)Nc2ccc(NC(=O)c3ccccc3)cc2)cc1S(=O)(=O)N1CCOCC1	.	8%	-5%	.	.	.	.
O=C(NC(Cc1c[nH]c2ccccc12)C(=O)O)/C(=C/c1ccc2c(c1)OCO2)NC(=O)c1ccccc1 (stereo unspecified)	2%	-5%	-1%	-2%	1%	-5%	.	RECQ1 inh conf=4%;RECQ1 ADP FP=?
CCOC(=O)C1(CCc2ccccc2)CCN(C(=O)C2CCCO2)CC1 (stereo unspecified)	5%	-2%	-2%	0%	1%	?	2%
CCOc1ccc(NC(=O)Cn2cc(C(=O)c3ccccc3)c(=O)c3cc4c(cc32)OCO4)cc1	1%	.	-14%	-1%	.	.	.
N#CC(=NCCO)C1=C(O)c2ccccc2C1=O	.	.	.	.	-5%[14.2 µM]	.	.
Cc1cc(C)c(S(=O)(=O)NCc2ccc3c(c2)cc(C)n3C)c(C)c1	-22%	-3%	-15%	18%	-6%	?	56µM*
O=C(O)CCC(=O)N1CCc2cc(S(=O)(=O)N3CC=C(c4ccccc4)CC3)ccc21	-17%	-6%	-6%	-1%	43%	-17%	.	RECQ1 inh conf=-3%;RECQ1 ADP FP=?
C=CCSc1nc(=O)n2ccc(C)cc2n1	-3%	-5%	-21%	1%	40%	1.6µM*	-21%	RECQ1 inh conf=5%[114 µM];RECQ1 ADP FP=-6%[91.9 µM]
Nc1nc2c(nc(Br)n2[C@@H]2O[C@H]3COP(=O)(O)O[C@H]3[C@@H]2O)c(=O)[nH]1	3%	2%	-1%	-2%	9%	-2%	.
O=S(=O)(Nc1cc(O)cc2cccnc12)c1ccc(Br)s1	-20%	-3%	-29%	-5%	.	i	.
CC[C@@](N)(C(=O)O)c1ccc(C(=O)O)cc1	1%	?	-4%	-1%	-2%	-4%	.
N=c1c(C(=O)NCc2ccc(F)cc2)cc2c(=O)n3ccccc3nc2n1CCCN1CCOCC1	-12%	15%	-7%	5%	9%	?	3%
O=C1C(=Cc2ccc(Br)o2)C(=O)c2ccccc21	-13%	8.9µM*	-2%	-26%	-10%	8.9µM*	.	RECQ1 inh conf=?
CCOC(=O)C1CCN(C(=O)Nc2ccc3nc(-c4ccco4)c(-c4ccco4)nc3c2)CC1	3%	7.9µM*	4.5µM*	?	12%	10µM*	?
CCCn1c(=N)c(C(=O)NC2CCCC2)cc2c(=O)n3cc(C)ccc3nc21	-10%	.	1%	-2%	.	.	.
CCOC(=O)c1sc2ncnc(NCc3ccco3)c2c1C	-8%	?	-9%	-3%	90%	?	-9%
CC1=C(C(=O)Nc2ccccc2)C(c2cccs2)n2nc(SCc3ccccc3F)nc2N1 (stereo unspecified)	-7%	.	-3%	0%	.	.	.
CCCCCC/C(C)=C1/SC(=S)NC1=O	-6%	-2%	-8%	-2%	14%	-3%	.
COc1ccc(C)cc1S(=O)(=O)Nc1ccncc1	4%	24%	-6%	-1%	5%	20µM*	-7%
Cc1[nH][nH]c(=O)c1C(c1ccc(-c2ccc(C(=O)O)cc2)o1)c1c(C)[nH][nH]c1=O	-27%	?	-4%	-5%	-15%	11µM*	-8%	RECQ1 inh conf=-3%[114 µM]
CCCCn1cnc2c(=O)[nH]c(N)nc21	.	.	.	.	.	.	.	RECQ1 inh conf=-3%[69.1 µM]
SMILES	TRb-SRC2 inh	APEX1 inh	BLM helicase inh	TexasRed fluor	RGS12 GoLoco inh	RECQ1 inh-1	RECQ1 inh-2	others
CCC(C(=O)N1CCN(c2cccc(Cl)c2)CC1)c1ccccc1 (stereo unspecified)	-13%	10%	-5%	2%	10%	25µM*	-21%
C=CCn1c(=O)/c(=C/c2ccc(C)o2)s/c1=C(/C#N)C(=O)c1ccccc1	?	-3%	-16%	?	73%	32µM*	?
COc1ccc(NC(=O)CSc2nncn2C)cc1OC	-4%	20%	4%	2%	13%	?	-25%
CC(C)Cc1nnc(NC(=O)Cc2cccs2)s1	16%[53 µM]	?	-26%	1%[53 µM]	157%	?	56µM*
COC(=O)c1cc(O)cc(OC)c1Oc1cc(C)cc(O)c1C(=O)O	5%	0.63µM*	8.9µM*	-3%	-10%	22µM*	5µM*
Cc1ccc(-c2cc(C(=O)NCCc3ccccc3)c3c(-c4ccc(C)cc4)[nH]nc3n2)cc1	5%	.	2%	0%	.	.	.
N#Cc1ccccc1NC(=O)C(=O)NCCc1csc2nc(-c3cccc(F)c3)nn12	3%	.	-11%	-16%	.	.	.
O=C(Nc1cc2c(cc1C(=O)c1cccc(Br)c1)OCCO2)c1ccccc1F	-7%	.	-11%	1%	.	.	.
